Experimental data reported in PubChem BioAssay AID588342 (National Center for Advancing Translational Sciences (NCATS), 2011).
In all, about 360,000 compounds went through this assay and about 25,000 (6.9%) were called active. Not shown: some 9% with an inconclusive outcome. This is one part of a sample in which actives are shown more often than they occur. Unmarked numbers belong to inactive results. Calls come from the whole dose curve; as a rule, active = well fitted inhibition curve with a large enough effect; inconclusive = small, poorly fitted or top-dose-only effect; inactive = flat fitted curve, though single readings scatter.

The compounds below were run against Luciferin 4-monooxygenase (Photinus pyralis) (UniProt P08659) (assay: qHTS profiling assay for firefly luciferase inhibitor/activator using purifed enzyme and Km concentrations of substrates (counterscreen for miR-21 project)). Conditions: purified FLuc, luminescence inhibition; series mostly up to 57.5 µM; activity change, negative = inhibition: at the top concentration.
Luciferin 4-monooxygenase (Photinus pyralis), sequence (P08659 whole entry, looked up): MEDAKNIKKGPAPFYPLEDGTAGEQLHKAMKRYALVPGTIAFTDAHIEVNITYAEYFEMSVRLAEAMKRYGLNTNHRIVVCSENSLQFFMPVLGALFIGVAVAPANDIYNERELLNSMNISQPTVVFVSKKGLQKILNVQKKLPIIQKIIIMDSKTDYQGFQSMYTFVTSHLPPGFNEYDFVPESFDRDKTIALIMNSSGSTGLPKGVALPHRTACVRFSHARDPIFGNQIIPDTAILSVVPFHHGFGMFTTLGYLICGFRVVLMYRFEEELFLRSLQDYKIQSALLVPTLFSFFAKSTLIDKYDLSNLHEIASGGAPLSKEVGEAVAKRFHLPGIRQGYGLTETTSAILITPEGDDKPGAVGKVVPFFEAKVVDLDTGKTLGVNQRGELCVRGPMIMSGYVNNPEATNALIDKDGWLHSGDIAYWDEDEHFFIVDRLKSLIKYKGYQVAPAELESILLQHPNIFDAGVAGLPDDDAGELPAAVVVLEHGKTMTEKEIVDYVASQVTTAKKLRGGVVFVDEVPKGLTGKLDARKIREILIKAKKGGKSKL
Summary of the method: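 Biochemical qHTS of compounds, final roughly 60 µM downward over six points, against 10 nM purified firefly luciferase using Km concentrations of substrates (10 uM D-luciferin, 10 uM ATP) in Tris acetate pH 7.5 buffer; luminescence output.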
Note: nearly all actives have a fitted effect of over 55% in size.
Potency is the fitted concentration of half-maximal effect.
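Throughout, for activity change, negative = inhibition: plate controls were vehicle for no effect and reference inhibitor for full effect.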

SMILES | activity change, negative = inhibition | Potency
COc1ccc(NC(=O)c2sc(N)nc2-c2ccccc2)cc1 | -6.15% | –
COc1ccc(C(=O)Nc2nncs2)c(OC)c1 | – | 8.49 µM (active)
O=C(NCc1ccccc1CN1CCCC1)C1CCN(S(=O)(=O)c2ccc(Cl)cc2)CC1 | -0.436% | –
CC(=O)N1CCN(CC(=O)Nc2ccc(C)c(F)c2)CC1 | -0.435% | –
COc1ccc(NC(=O)CSc2nc(N)c(-c3ccccc3)c(=O)[nH]2)cc1 | 8.54% | –
Cc1ccc(O)c(NC(=O)CCS(=O)(=O)c2nc(-c3ccc4c(c3)OCO4)cc(C(F)(F)F)n2)c1 | 1.61% | –
C/C(=N\Nc1ccc(S(N)(=O)=O)cc1[N+](=O)[O-])c1cccs1 | 0.692% | –
C=CCNC(=O)c1ccccc1NC(=O)c1ccc(Cl)c(S(=O)(=O)Nc2cccc(C)c2C)c1 | 3.15% | –
CC(=O)c1nn(-c2cccc(Br)c2)cc1C(=O)c1cccc2ccccc12 | -2.37% | –
O=C(CO/N=C/c1ccc(OC(F)F)cc1)NCc1ccc(F)cc1 | -10.7% | –
Cc1ccc2nc(/C(C#N)=C\c3ccc(OC(=O)c4cccs4)cc3)[nH]c2c1 | -3.56% | –
CO/N=C/CC(=O)c1ccc(OC)cc1 | -0.488% | –
CC(=O)c1c(C)[nH]c(C(=O)OCC(=O)Nc2c(C)cccc2C)c1C | -0.669% | –
O=C(/C=C/c1ccc(Cl)cc1)NCCCn1ccnc1 | -9.77% | –
Cc1ccccc1NC(=O)CSc1nc2ccc(Nc3nc(N4CCOCC4)nc(N4CCOCC4)n3)cc2s1 | 0.0802% | –
CN(C(=O)COC(=O)Cn1cnc2c1c(=O)n(C)c(=O)n2C)C1(C#N)CCCCC1 | 3.02% | –
O=C(COC(=O)c1ccccc1Br)Nc1nnc(-c2ccccc2)o1 | -7.96% | –
O=C(Nc1ccc(S(=O)(=O)N2CCCC2)cc1Cl)C1=COCCO1 | -1.32% | –
Cc1cc(C(=O)Nc2cccc(C(F)(F)F)c2)c2c(C)nn(-c3cccc(F)c3)c2n1 | -8.84% | –
O=C1c2cccc3c([N+](=O)[O-])ccc(c23)C(=O)N1CC1CCCO1 (stereo not drawn) | 3.12% | –
COc1ccc(S(=O)(=O)/N=C2\C=C(NS(=O)(=O)c3ccccc3)C(=O)c3ccccc32)cc1 | – | 15.1 µM (active)
Cc1cc(Nc2ccccc2)n(C(=O)c2ccc(N)cc2)n1 | – | 9.53 µM (active)
CCOc1ccc(N(CC)C(=O)c2cc3c(=O)oc4ccccc4c3s2)cc1 | -1.93% | –
CCCC(=O)Nc1ccc2c(c1)nc(CCNC(=O)c1ccco1)n2C | -1.08% | –
COc1ccc(NC(=O)CCN2CCN(CCO)CC2)cc1 | -2.42% | –
CCN(CC)S(=O)(=O)c1cc(C(=O)Nc2cc(S(=O)(=O)N3CCOCC3)ccc2N2CCCC2)ccc1F | 0.283% | –
C=CCn1c(SCc2ccc(C(=O)NCCO)cc2)nc2ccccc2c1=O | -0.552% | –

SMILES | activity change, negative = inhibition | Potency
Cc1ccc(NC(=O)Cn2cnc3nc4c(cc3c2=O)CCCC4)cc1Cl | 2.34% | –
Cc1ccc(C(=O)CNc2ccc(F)cc2)cc1 | – | 4.78 µM (active)
COc1ccc(OCCNC(=O)c2cc(C3CC3)nc3c2cnn3C(C)C)cc1 | -1.66% | –
CN(C)CCCN(C(=O)c1ccc(S(=O)(=O)N2CCCc3ccccc32)cc1)c1nc2ccc(F)cc2s1 | 1.08% | –
CC(C)CNc1ncnc2c1nnn2C | -2.58% | –
Cc1ccc(C(=O)NNC(=O)c2ccncc2)cc1S(=O)(=O)N1CCCCC1 | -0.932% | –
O=C(Nc1ccccc1F)c1cc(S(=O)(=O)N2CCCCC2)cs1 | 6.84% [at 2.3 µM] | –
COc1cc(/C=N/NC(=O)c2cc(C)n(-c3ccc(F)cc3)c2C)cc(OC)c1O | – | 15.1 µM (active)
COc1c(Cl)cc(C(=O)N(Cc2ccccc2F)C2CCS(=O)(=O)C2)cc1Cl (stereo not drawn) | -0.344% | –
COC(=O)c1sccc1S(=O)(=O)N(CC(=O)Nc1ccc(C)c(F)c1)c1ccc(C)c(C)c1 | -5.87% | –
COc1ccc(C(=O)CSc2nnc(NC(=O)C3CC(=O)N(c4cccc(OC)c4)C3)s2)cc1 (stereo not drawn) | 4.63% | –
COc1cccc(OCC(O)CNC(=O)c2oc3c(C)c(C)ccc3c2C)c1 (stereo not drawn) | -0.457% | –
Cc1ccc2c(c1)C(O)(CC(=O)c1cccnc1)C(=O)N2 (stereo not drawn) | 0.816% | –
Cc1ccc(Cn2c(=O)n(CCCC(=O)NCc3ccccc3Cl)c(=O)c3ccccc32)cc1 | 3.41% | –
COc1cc(C=O)ccc1Oc1nnnn1-c1ccccc1 | 5.93% | –
COc1cccc(CN(C)C(=O)CC23CC4CC(CC(C4)C2)C3)c1OC | -15% | –
CN1C(=O)/C(=C\c2cc(Br)cs2)c2ccccc21 | – | 4.26 µM (active)
CCOc1ccc(N2C(=O)CSC2=NC#N)cc1 | -1.46% | –
Cc1ccccc1NC(=O)c1cc2c([nH]c1=O)CC(C)(C)CC2=O | -15.2% | –
S=c1[nH]c(-c2cccs2)cn1-c1ccccc1 | -15.8% | –
COCCNC(=O)C1CCN(S(=O)(=O)c2ccc3c(c2)OCCO3)CC1 | 0.983% | –
CC(=O)c1ccc(OCCN2CCOCC2)cc1 | 5.68% | –
COc1ccc(C(=O)NCc2cn3ccccc3n2)cc1 | 6.17% | –
COc1ccccc1N=C(C)C1=C(O)COC1=O | 2.19% | –
COc1ccc(/C=C/C(=O)Nc2ccc3c(c2)OCCO3)cc1OC | – | 23.9 µM (active)
COc1ccc(CSc2nnnn2-c2ccc(C(=O)O)cc2)cc1 | 0.195% | –
